Measured values from the supplement of paper PMC6522484.
Where “and” joins values, the source holds several entries; their conditions need not be identical. Identical values can stand only once. ± gives the standard deviation of the averaged measurements.

Columns and labels:
DLD1 [1] = experiment: cell viability (CellTiter-Glo) relative to plate median (fraction of plate median); higher = more viable cells; settings: 5 µM; treatment time 24 h; reporter: 7TFP
Procedure, shortened: (§1)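 For this screen, colorectal cancer cell lines carrying stable lentiviral TCF/Wnt firefly luciferase reporters, either 7TFP or TCF4/Wnt, were seeded into 384-well plates. A day's wait of 24 h preceded addition of library compounds at a final 5 µM, which stayed on the cells for 24 h. Firefly luciferase or CellTiterGlo luminescence, read on parallel plates, was normalised to the plate median per well, and the reported value is the mean of two independent replicates.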

HCT116 = experiment: as above; settings: 5 µM; treatment time 24 h; reporter: TCF4/Wnt
Procedure, shortened: as §1

SW480 [2] = experiment: as above; settings: 5 µM; treatment time 24 h; reporter: 7TFP
Procedure, shortened: as §1

DLD1 [3] = experiment: TCF/Wnt firefly luciferase reporter signal relative to plate median (fraction of plate median); higher = higher Wnt reporter signal; settings: 5 µM; treatment time 24 h; reporter: 7TFP
Procedure, shortened: as §1

SW480 [4] = experiment: as above; settings: 5 µM; treatment time 24 h; reporter: 7TFP
Procedure, shortened: as §1

SMILES | cell viability (DLD1 [1]) | cell viability (HCT116) | cell viability (SW480 [2]) | TCF/Wnt firefly luciferase reporter signal (DLD1 [3]) | TCF/Wnt firefly luciferase reporter signal (SW480 [4])
CC1CCC(C(C)C)C(O)C1 (stereo not given) | 1.05 ± 0.1 | 1.04 | 1.02 ± 0.066 | 1.09 ± 0.035 | 1.01 ± 0.09
CN(C)[C@@H]1C(O)=C(C(N)=O)C(=O)[C@@]2(O)C(O)=C3C(=O)c4c(O)ccc(Cl)c4[C@@](C)(O)[C@H]3C[C@@H]12 | 1.05 ± 0.028 | 1.1 ± 0.085 | 1.02 ± 0.014 | 1.11 ± 0.13 | 0.99 ± 0.0042
COc1ccc(C2CNC(=O)C2)cc1OC1CCCC1 (stereo not given) | 0.992 ± 0.011 | 0.989 ± 0.059 | 0.968 ± 0.0099 | 1.04 ± 0.18 | 1.06 ± 0.021
CC1=C(/C=C/C(C)=C/C=C/C(C)=C/CO)C(C)(C)CCC1 | 0.974 ± 0.079 | 1.15 ± 0.042 | 1.04 ± 0.042 | 1.14 ± 0.042 | 1.04 ± 0.057
CCN(CC)CCOc1ccc2c(c1)C(=O)c1cc(OCCN(CC)CC)ccc1-2 | 0.941 ± 0.083 | 0.925 ± 0.072 | 0.998 ± 0.045 | 1.05 ± 0.093 | 1.02 ± 0.06
CCCCC(CC)CN1CN(CC(CC)CCCC)CC(C)(N)C1 (stereo not given) | 0.96 ± 0.071 | 0.988 ± 0.032 | 0.985 ± 0.0028 | 1.01 ± 0.048 | 0.997 ± 0.018
CCN1CCCC(OC(=O)C(c2ccccc2)c2ccccc2)C1 (stereo not given) | 0.981 | 1.01 | 0.953 ± 0.025 | 0.941 ± 0.076 | 1.01 ± 0.07
Cc1cc(=O)c2c(O)cc(O)c(C)c2o1 | 0.906 ± 0.061 | 0.873 ± 0.034 | 0.9105 ± 0.0035 | 1.25 ± 0.26 | 1.02 ± 0.039
CC(C)=CCc1cccc2c(C[C@@H]3NC(=O)[C@H](C)NC3=O)c[nH]c12 [Terezine D] | 1.03 ± 0.021 | 0.9635 ± 0.0021 | 0.981 ± 0.084 | 1.12 ± 0.31 | 0.92 ± 0.0099
CC(C)c1nc(N(C)S(C)(=O)=O)nc(-c2ccc(F)cc2)c1/C=C/[C@@H](O)C[C@@H](O)CC(=O)O | 0.93 ± 0.11 | 0.9675 ± 0.00071 | 1.02 ± 0.014 | 0.984 ± 0.08 | 0.913 ± 0.15
CC1(C)CCC[C@]2(C)[C@@H]3[C@H]1[C@@H](O)[C@@]2(C)C[C@H]3O | 1.005 ± 0.0071 | 0.991 ± 0.11 | 1.12 ± 0.014 | 0.981 ± 0.023 | 1.13 ± 0.014
COc1ccc(C(C)=O)c(OC)c1 | 0.971 ± 0.056 | 0.963 ± 0.15 | 0.9765 ± 0.00071 | 0.864 ± 0.044 | 1.03 ± 0.16
O=C(O)/C=C(\CC(=O)O)C(=O)O | 1.05 ± 0.014 | 0.98 ± 0.018 | 1 ± 0.011 | 1.11 ± 0.035 | 0.978 ± 0.059
C=C[C@@H](C1=CC(=O)C(OC)=C(OC)C1=O)c1ccccc1 | 0.903 ± 0.0057 | 0.856 ± 0.11 | 1.08 ± 0.014 | 0.712 ± 0.033 | 0.907 ± 0.023
CN(CCOc1ccc(CC2SC(=O)NC2=O)cc1)c1ccccn1 (stereo not given) | 0.935 ± 0.03 | 0.894 ± 0.044 | 0.949 ± 0.04 | 0.899 ± 0.09 | 0.906 ± 0.15
COc1ccc([C@@H]2CC(=O)c3c(O)cc(O[C@@H]4O[C@H](CO[C@@H]5O[C@@H](C)[C@H](O)[C@@H](O)[C@H]5O)[C@@H](O)[C@H](O)[C@H]4O)cc3O2)cc1O | 0.995 ± 0.0014 | 0.973 ± 0.038 | 1.02 ± 0.014 | 1.04 ± 0.17 | 0.988 ± 0.031
CC(=O)OCC(=O)[C@@]1(O)CC[C@H]2[C@@H]3CCC4=CC(=O)CC[C@]4(C)[C@H]3[C@@H](O)C[C@@]21C | 1.04 ± 0.077 | 1.08 ± 0.057 | 1.04 ± 0.05 | 1.05 | 1.07 ± 0.064
CC(=O)N[C@@H](CC(=O)N[C@@H](CCC(=O)O)C(=O)O)C(=O)O | 1.01 ± 0.014 | 1.055 ± 0.0071 | 0.925 ± 0.011 | 0.958 ± 0.088 | 0.988 ± 0.032
COc1cc(OC)c2c(=O)c(-c3ccccc3)coc2c1 | 0.989 ± 0.0028 | 1.04 ± 0.12 | 1.025 ± 0.0071 | 1.09 ± 0.064 | 1.1 ± 0.05
C[C@@H]1OC(=O)C2=C1O[C@@H]1[C@@H](O)[C@]3(O)CCCC[C@H]3[C@](C)(C2=O)[C@@H]1C [Dihydrotetrodecamycin] | 1.08 ± 0.057 | 1.05 ± 0.071 | 1.065 ± 0.0071 | 1.08 ± 0.15 | 1.04 ± 0.069
COc1cc(NS(=O)(=O)c2ccc(N)cc2)nc(OC)n1 | 0.9765 ± 0.0092 | 0.924 ± 0.031 | 0.956 ± 0.063 | 0.895 ± 0.28 | 0.8105 ± 0.0064
CN[C@@H]1[C@@H](O)[C@@H](O[C@@H]2[C@@H](O)[C@H](O[C@H]3OC(CN)=CC[C@H]3N)[C@@H](N)C[C@H]2N)OC[C@]1(C)O | 1.04 | 0.9635 ± 0.0092 | 1.07 ± 0.042 | 0.933 ± 0.17 | 0.97 ± 0.085
CC(C)Cn1c(=O)n(C)c(=O)c2nc[nH]c21 | 0.956 ± 0.048 | 1.04 ± 0.05 | 0.9585 ± 0.0092 | 0.972 ± 0.054 | 0.987 ± 0.018
COC(=O)C1=C(C)NC(C)=C(C(=O)OCCN(C)Cc2ccccc2)C1c1cccc([N+](=O)[O-])c1 (stereo not given) | 0.914 ± 0.074 | 1.02 ± 0.1 | 0.98 ± 0.042 | 0.941 ± 0.13 | 0.951 ± 0.065
CC(COc1ccccc1)N(CCCl)Cc1ccccc1 (stereo not given) | 1 ± 0.057 | 1.05 ± 0.028 | 0.978 ± 0.025 | 1.05 ± 0.21 | 1.03 ± 0.014
COc1cc(/C=C/C(=O)O)ccc1O | 1.004 ± 0.0092 | 1.11 ± 0.057 | 1.01 ± 0.038 | 0.972 ± 0.069 | 1.12 ± 0.078
CCCCCC1C(=O)CCC1CC(=O)O (stereo not given) | 1.02 ± 0.25 | 1.2 ± 0.18 | 1.105 ± 0.0071 | 1.06 ± 0.099 | 1.04 ± 0.058
CS(=O)(=O)c1ccc(C2=C(c3ccccc3)C(=O)OC2)cc1 | 1 ± 0.037 | 1.04 ± 0.042 | 0.9705 ± 0.0035 | 1.19 ± 0.092 | 1.05 ± 0.071
C[C@H](CCC(=O)O)[C@H]1CC[C@H]2[C@@H]3C(=O)C[C@@H]4CC(=O)CC[C@]4(C)[C@H]3CC(=O)[C@]12C | 0.956 and 0.954 | 0.911 and 0.941 | 0.912 and 0.967 | 0.894 and 1.06 | 1.05 and 1.15
CC(NCCC(c1ccccc1)c1ccccc1)c1ccccc1 (stereo not given) | 0.982 ± 0.04 | 1.02 ± 0.021 | 1 ± 0.051 | 0.9435 ± 0.0035 | 0.92 ± 0.015
